# In PubChem BioAssay AID430 (Sanford-Burnham Center for Chemical Genomics, 2006):
# About 1,100 (1.7%) of roughly 63,000 compounds were called active. The sample holds actives, similar compounds and a random draw of the others, so the mix is not that of the screen. No stated cut-off is given here; in the data, active means cytotoxicity above about 50%; inactive means the rest. Entries with a potency or affinity are not part of this list.
# Experiment: HPDE-C7 pancreatic duct cell viability loss – fluorescence, HTS (AID 430);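 further: cells exposed to compound for 48 hours before viability readout; 0% = vehicle and 100% = reference cytotoxic drug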
# Settings: HPDE-C7 pancreatic duct cells viability, at 10 µM, active compounds read high
row,Compound,cytotoxicity
1,Nc1nonc1C(=O)NC(c1ccccc1)c1ccccc1,3.4% (inactive)
2,COc1ccc(OC)c(S(=O)(=O)Nc2cc(OC)c(Cl)cc2OC)c1,5.6% (inactive)
3,C=CCNc1nc(-c2sc(NC(C)=O)nc2C)cs1,11.6% (inactive)
4,CCn1c2ccccc2c2cc(NC(=O)N3CCOCC3)ccc21,6.2% (inactive)
5,O=C(Cn1cc2c(n1)CCCC2)NC1CCCCCC1,-9.2% (inactive)
6,CCCN(C#N)c1nc(NCC)nc(NC(C)C)n1,-11.1% (inactive)
7,CCCS(=O)(=O)c1c(S(=O)(=O)CCC)c2ccccn2c1C(=O)OC,-3.7% (inactive)
8,Cc1c(C)n(CC(O)CN2CCOCC2)c2ccccc12 (stereo not given),-0.4% (inactive)
9,CCCOc1c(OC)cccc1C1CC(=O)Nc2cc3c(cc21)OCCO3 (stereo not given),70.1% (active)
10,COc1ccc(S(=O)(=O)N(CC(=O)NCCCN(C)C)c2ccc(C)cc2)cc1OC,1% (inactive)
11,Oc1ccccc1-c1cc(C(F)(F)C(F)F)[nH]n1,-15.5% (inactive)
12,Cc1ccc(NS(=O)(=O)c2ccc(OCC(=O)NCc3ccco3)cc2)cc1,6.8% (inactive)
13,O=C1c2ccccc2-c2onc3ccc(NCCCn4ccnc4)c1c23,20.3% (inactive)
14,CC(C)OC(=O)c1cn(-c2ccccc2)nc1-c1ccco1,4.8% (inactive)
15,COc1ccc(-c2nnc3ccc(SCC(=O)N4CCN(c5ccccc5)CC4)nn23)cc1,-6.6% (inactive)
16,COc1cccc(Cn2c(-c3nonc3N)nc3ccccc32)c1,53.8% (active)
17,Cc1cccc(NC(=O)c2cc3n(n2)C(C(F)(F)F)CC(c2ccc4c(c2)OCO4)N3)c1 (stereo not given),74.1% (active)
18,Cc1ccc(/C(O)=C2\C(=O)C(=O)N(c3cc(C)on3)C2c2cccc(Cl)c2)cc1 (stereo not given),51.8% (active)
19,CCCCOc1ccc(S(=O)(=O)Nc2cccnc2)cc1,-5.2% (inactive)
20,CCc1nnc(NC(=O)c2ccc(S(=O)(=O)N(CC(C)C)CC(C)C)cc2)o1,48.8% (inactive)
21,CC(C)CCNc1ncnc2c1nnn2Cc1ccccc1Cl,-10.8% (inactive)
22,O=C(c1ccc(CS(=O)(=O)Cc2ccc(Cl)cc2)o1)N1CCCC1,7.7% (inactive)
23,COc1ccc(NC(=O)c2cc3n(n2)C(C(F)(F)F)CC(c2ccc4c(c2)OCO4)N3)cc1OC (stereo not given),63.9% (active)
24,C=CCSC1=C(C#N)C(c2ccccc2Cl)CC(=O)N1 (stereo not given),-33.8% (inactive)
25,COc1ccc(-c2nc3ccccc3c(=O)n2CCCn2ccnc2)cc1,-0.2% (inactive)
26,O=C(CCN1CCN(c2ccccc2F)CC1)Nc1ccccc1F,-8.5% (inactive)
27,Cn1c(=O)c(=O)n(C)c2cc(S(=O)(=O)N3CCCCC3)ccc21,2% (inactive)
28,O=C(CCc1nc2ccccc2c(=O)[nH]1)OCc1nnc(-c2ccccc2)o1,8.5% (inactive)
29,CCCCOC(=O)c1[nH]c2c(c1C)C(=O)CC(c1cc(OC)c(OC)c(OC)c1)C2 (stereo not given),-7.3% (inactive)
30,COc1ccc(Nc2cc(C)nc(-n3nc(C)cc3C)n2)cc1,66.9% (active)
